High-throughput results (PubChem)
TDP1 cell noCPT = qHTS for Inhibitors of human tyrosyl-DNA phosphodiesterase 1 (TDP1): qHTS in cells in absence of CPT; AID 686978, 2013; Potency, µM (titrated, usually from 46.2 µM), without a hit: top-dose activity change, negative = growth inhibition, hits mostly inhibitors; DT40 Tdp1-/- hTDP1 cells, no CPT, ATP luminescence, 48 h; hit rate 15% among 420,000; note: potency is the fitted concentration of half-maximal effect; nearly all actives have a fitted effect of over 55% in size
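Growth kinetics read by CellTiter-Glo luminescence after ≥48 hr at 37 °C. Cells: DT40 Tdp1-/- stably carrying human TDP1, 400 per well, compound exposure in the absence of CPT (DMSO vehicle).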
DT40 TDP1 CPT = DT40-hTDP1 cell growth loss with CPT; hit rate 12% among 420,000; chicken DT40 Tdp1-/-;hTDP1 cells + 20 nM CPT, ATP luminescence, 48 h; Potency, µM (series often up to 46.2 µM), for the others: at the top dose activity change, negative = growth inhibition, usual class: inhibitors; note: potency is the fitted concentration of half-maximal effect; nearly all actives have a fitted effect of over 55% in size
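Chicken DT40 Tdp1-/- cells complemented with human TDP1, 400 cells/well, exposed to compounds plus 20 nM camptothecin for at least 48 h at 37 C; viability read as ATP content by CellTiter-Glo luminescence.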
Six1-Eya2 blk = Six1/Eya2 interaction inhibition; Q15475+O00167; AlphaScreen GST-Six1/His-Eya2 binding, biochemical; hits give low values; activity change, % (concentration not given with the values); hit rate 0.56% among 360,000; AID 651725; in the data active = activity change below about -65%; inconclusive = mostly about -30% to -63%
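Homogeneous AlphaScreen proximity assay pairing GST-Six1 with His-tagged Eya2 (added as 5X mix: 250 nM and 500 nM) in 50 mM Tris pH 8.0, 300 mM NaCl, 1 mM TCEP. Glutathione donor and nickel acceptor beads; 1 h, 37 °C, dark.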
IL1B secr inh = inhibitors of inflammasome signaling (IL-1 beta secretion); THP-1 LPS/ATP IL-1B secretion, AlphaLISA, 16 h; hits give low values; activity change, % at 57.5 µM; hit rate 4.7% among 360,000; AID 743279; in the data active = activity change below about -50%; inconclusive = mostly about -30% to -49%
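Secreted IL-1B measured by AlphaLISA bead assay after 16 h compound exposure of THP-1 cells; compounds (final up to 57.5 uM) added 1 h before LPS (250 ng/mL) and ATP (1.25 mM) stimulation; lower signal means less secretion.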
TDP1 block = blocks human tyrosyl-DNA phosphodiesterase 1; hit rate 0.28% among 350,000; Q9NUW8; Potency, µM (doses to about 130 µM), for the others: at the top dose activity change, negative = inhibition, hits mostly inhibitors; recombinant TDP1, AlphaScreen DNA substrate cleavage; note: potency is the fitted concentration of half-maximal effect; nearly all actives have a fitted effect of over 40% in size
Target sequence (Q9NUW8 whole entry, looked up): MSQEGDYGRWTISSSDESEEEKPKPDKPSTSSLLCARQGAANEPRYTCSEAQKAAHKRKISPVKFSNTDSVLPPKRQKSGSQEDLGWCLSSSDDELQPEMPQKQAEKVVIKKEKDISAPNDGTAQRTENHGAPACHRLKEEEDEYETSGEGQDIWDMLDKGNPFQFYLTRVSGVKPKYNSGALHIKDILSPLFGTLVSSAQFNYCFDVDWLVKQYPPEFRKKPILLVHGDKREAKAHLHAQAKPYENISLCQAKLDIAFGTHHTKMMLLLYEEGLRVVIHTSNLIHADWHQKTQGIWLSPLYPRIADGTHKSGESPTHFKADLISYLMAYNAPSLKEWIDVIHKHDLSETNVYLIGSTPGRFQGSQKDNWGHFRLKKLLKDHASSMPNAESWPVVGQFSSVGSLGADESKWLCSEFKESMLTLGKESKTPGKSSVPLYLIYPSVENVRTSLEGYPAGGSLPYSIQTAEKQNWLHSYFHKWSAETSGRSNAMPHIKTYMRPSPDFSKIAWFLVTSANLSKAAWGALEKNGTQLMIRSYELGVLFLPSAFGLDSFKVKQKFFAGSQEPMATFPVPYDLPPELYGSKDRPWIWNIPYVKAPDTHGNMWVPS
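Steps: enzyme plus compound, 15 min RT; add biotin/phosphotyrosine-FITC oligonucleotide (15 nM final), react 5 min; add donor/acceptor beads (10 ug/ml final), 10 min; read AlphaScreen. Tdp1 at 1 nM final.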
CtBP-E1A inh = CtBP/E1A binding inhibition. AlphaScreen GST-E1A/His-CtBP binding, 1536-well; hits give low values. activity change, % (concentration not given with the values). hit rate 0.49% among 340,000. AID 651724; in the data active = activity change below about -65%; inconclusive = mostly about -30% to -63%
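Protein mix (5X: 125 nM each GST-E1A, His-CtBP) was incubated with pinned compound 2 h at 37 deg C in dark, in 50 mM Tris pH 8.0 buffer with 300 mM NaCl. Glutathione donor and nickel acceptor beads followed; AlphaScreen signal read after 1 h.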
Starred values were filed as active, the others as inactive; ? = inconclusive; · = not tested or not shown; [ ] = dose if it differs, or a comment. This is a sample that favours compounds with a hit; in the whole collection about 18% have one here. Unless noted, calls come from the whole dose curve; as a rule, active = well fitted curve in the direction sought with a large enough effect; inconclusive = small, poorly fitted or top-dose-only effect, or another doubt; inactive = no such curve, though single readings can be large; an effect the other way counts as inactive or inconclusive. % is set by controls: 0 for no effect and ±100 for the full control effect.

SMILES	TDP1 cell noCPT	DT40 TDP1 CPT	Six1-Eya2 blk	IL1B secr inh	TDP1 block	CtBP-E1A inh
O=C(Nc1ccccc1O)c1ccc(Cl)cc1	23µM*	16µM*	1	114	4%	-1
CCOc1ccccc1NC(=O)CN(c1ccc(OC)cc1)S(=O)(=O)c1c(C)noc1C	3.3µM*	2.9µM*	-2	41	2%	5
Cc1ccc(NS(=O)(=O)c2ccc(NC(=O)C3CC3)cc2)cc1C	?	18µM*	1	-2	5%	-9
COc1cccc(NC(=O)Cc2cccs2)c1	-9%	5%	0	-12	2%	10
COCCCNC(=O)c1c(N)n(-c2cccc(S(N)(=O)=O)c2)c2nc3ccccc3nc12	?	?	-12	-53*	-1%	-5
COc1ccccc1C(=O)Nc1nnc(-c2ccc(F)cc2)o1	-28%	7%	-13	0	6%	-2
CN1CCN(S(=O)(=O)c2cccc(C(=O)N(C)Cc3cccs3)c2)CC1	20%	-22%	2	-3	0%	4
C=CC[C@H](CC(=O)NCCO)C(=O)N[C@H](COC(=O)[C@@H](CC=C)Cc1ccc(F)cc1)Cc1ccccc1	?	?	-7	-1	1%	-17
COc1ccc(CCNC(=O)C(=O)c2cn(CC(=O)N3CCOCC3)c3ccccc23)cc1	-17%	20%	-2	-9	5%	0
COc1ccc(/C=N/n2cnc3c([nH]c4ccc(C)cc43)c2=O)cc1CN1CCCC1	7.3µM*	5.2µM*	-10	-102*	1%	·
O=C(NC(c1ccc(Cl)cc1)c1cccnc1)C1CCN(CCOc2ccc(Cl)cc2Cl)CC1 (stereo unspecified)	?	?	-8	0	·	0
CCCCC(=O)OC1=C(C(C)=O)N(Cc2ccccc2)S(=O)(=O)c2ccccc21	?	?	·	·	-2%	·
Cc1cc2ncn(CCOc3ccccc3C#N)c2cc1C	?	-21%	3	5	11%	-9
CCC(C)Sc1oc(-c2ccco2)nc1S(=O)(=O)c1ccc(Cl)cc1 (stereo unspecified)	?	18µM*	·	·	-9%	·
O=c1[nH]c(-c2ccccc2)ncc1OCc1ccccc1	-22%	13µM*	-9	-7	·	2
Cc1ccc(-n2c(C)cc(/C=N/NC(=O)CC3(C)OCCO3)c2C)cc1	?	?	-13	0	5%	-4
O=C1c2ccccc2C2=Nc3ccccc3SC(c3ccc(Cl)cc3)C12 (stereo unspecified)	?	?	?	-4	11%	-22
COc1cc(C(C#N)N2N=C(c3ccccc3)CC2c2ccccc2)ccc1O (stereo unspecified)	-14%	?	0	0	-6%	5
Cn1c(-c2ccc3nc(N)sc3c2)nc2cc(N)ccc21	23µM*	?	5	-24	?	-2
NC(=S)N/N=C\c1ccc(-c2cccc(Cl)c2Cl)o1	4.6µM*	5.2µM*	-15	0	7%	-12
O=C(NC(NCc1cccnc1)C(Cl)(Cl)Cl)c1cccc2ccccc12 (stereo unspecified)	15µM*	?	-6	16	2%	2
COc1cccc(C(=O)OCC(=O)Nc2ccc3c(c2)OCCO3)c1	?	-25%	2	34	0%	5
COc1ccc(C2CC(c3ccc4ccccc4c3)=NN2C(=O)COC(=O)C2CCC(=O)N2)cc1 (stereo unspecified)	?	16µM*	-27	-69*	3%	-5
Cc1ccc(C)c(S(=O)(=O)N2CCN(C(=O)CCc3nc4ccccc4c(=O)[nH]3)CC2)c1	21µM*	21µM*	-1	19	1%	0
O=C1CN2C(=Nc3ccc(Br)cc3C2c2ccccc2)CCN1 (stereo unspecified)	-22%	-7%	-1	25	2%	-11
SMILES	TDP1 cell noCPT	DT40 TDP1 CPT	Six1-Eya2 blk	IL1B secr inh	TDP1 block	CtBP-E1A inh
CC(C)(C)c1cc(C(=O)N2CCc3ccccc32)ccn1	?	-20%	10	9	8%	19
COc1cc(NC(=O)CSc2nc(C3CC3)nc3ccccc23)cc(OC)c1	?	-5%	0	-16	·	-3
CC(C)=CCn1c2ccc(NC(=O)Nc3ccc(N(C)C)cc3)cc2c(=O)n1C	18µM*	?	-26	-20	·	-19
Cc1ccc(C)c(S(=O)(=O)N2CCN(C(=O)c3ccccc3Cc3ccccc3)CC2)c1	?	11%	9	-59*	2%	2
Cc1nnc(N/N=C/c2c[nH]c3ccccc23)[nH]c1=O	1%	?	-1	0	8%	?
CCOc1ccc(NC(=O)COc2cccc3cccnc23)cc1S(=O)(=O)N1CCCC1	15µM*	?	?	-27	·	-17
COC(=O)c1cc(S(=O)(=O)Nc2cc(OC)cc(OC)c2)cn1C	?	-27%	7	5	·	-23
COCCNc1nc(NCCOc2ccccc2Cl)c2sc(-c3ccccc3)cc2n1	13µM*	9.2µM*	-2	-60*	·	-5
CS(=O)(=O)N1CCCC(c2nc(-c3ccc(S(=O)(=O)NCc4ccccc4)cc3)no2)C1 (stereo unspecified)	10µM*	13µM*	-1	0	2%	0
CCN(CC)c1nc2c(c(=O)n(C)c(=O)n2C)n1CC(=O)c1ccccc1	23µM*	?	0	43	·	5
CN1CCN(S(=O)(=O)c2ccc(N3CCN(S(=O)(=O)/C=C/c4ccccc4)CC3)nc2)CC1	?	18µM*	-1	-8	5%	-3
O=C(CCCn1c(=O)c2ccccc2n(Cc2cccc(Cl)c2)c1=O)NCCc1ccc(Cl)cc1	18µM*	?	·	·	-3%	·
COc1ccccc1OCC(=O)NNC(=O)c1cnccn1	?	?	-13	24	4%	-9
O=C(Nc1nc(C2C3CC4CC(C3)CC2C4)cs1)c1cc2cc([N+](=O)[O-])ccc2oc1=O (stereo unspecified)	9.2µM*	12µM*	-6	12	11%	11
CCCC(=O)C1=C(O)C(C(=O)OC)C(C)(C)CC1=NCCCCCC(=O)O (stereo unspecified)	-1%	-23%	6	7	5%	·
